Reference: PMC7819943, “Rice protein-binding microarrays: a tool to detect cis-acting elements near promoter regions in rice”
The full ranking holds about 39,000 sequences; the median of “fluorescence intensity (a.u.)” is about 4,300, and the highest 2% start at about 39,000. The entries come from a sample that favours the highest values as a whole.

Each sequence was assayed against T1, OsSMF1 (Oryza sativa, UniProt Q6ZLB0 1-436) (assay: protein-binding microarray (RPBM); PBS, 2% BSA, 51.3 ng/ul salmon testes DNA, 50 uM zinc acetate, 200 nM TF, 25 C, 1 h; high values mean tight binding). Details: protein: recombinant; tags: N-terminal polyhistidine and DsRed monomer fusion (pET32a); chain copies: 2; label: CyDye5-dUTP incorporated in the synthesized complementary strand; 3' TTTTT single-stranded linker to array surface; dsDNA, one strand shown.
T1 sequence: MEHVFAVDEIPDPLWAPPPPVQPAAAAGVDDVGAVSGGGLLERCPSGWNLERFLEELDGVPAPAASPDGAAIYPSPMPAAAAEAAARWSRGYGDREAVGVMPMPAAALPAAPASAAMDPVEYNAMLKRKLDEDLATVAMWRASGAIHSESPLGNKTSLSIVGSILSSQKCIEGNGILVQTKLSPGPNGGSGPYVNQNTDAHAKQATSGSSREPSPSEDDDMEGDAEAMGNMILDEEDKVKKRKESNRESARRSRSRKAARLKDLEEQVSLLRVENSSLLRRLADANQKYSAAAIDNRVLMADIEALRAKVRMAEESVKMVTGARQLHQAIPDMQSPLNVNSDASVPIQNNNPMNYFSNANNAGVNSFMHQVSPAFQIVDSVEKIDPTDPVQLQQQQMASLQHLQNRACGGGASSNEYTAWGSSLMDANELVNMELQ
Outline: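 A custom Agilent array was converted to double-stranded form by primer extension with Cy5-dUTP and blocked with 2% BSA. Protein at 200 nM in PBS with 2% BSA, salmon testes DNA and 50 µM zinc acetate was applied for 1 h at 25 °C, followed by washing. The proteins were polyhistidine–DsRed N-terminal fusions of transcription factors, expressed in E. coli BL21-CodonPlus and Ni–NTA-purified. The binding signal is per-feature fluorescence intensity (arbitrary units) from an Axon 4000B scanner.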

**Q.** For “ATGTATTTTATGACAACAGAGTAAACAATGTGATATACATCGGAGTCACCTAGTGCAG”, which binding signal is on record?
**A.** 3220 fluorescence intensity (a.u.)

**Q.** “AGAGGAGCATCTTCTCGCCTGAGATTCCGTCGACGCCATTCGGAGTCACCTAGTGCAG” was tested. Which binding signal did it give?
**A.** 3540 fluorescence intensity (a.u.)

**Q.** “GTGTCTGCCTCCGCGTCCGCTTCGTCACGGCGGTGTCGGTCGGAGTCACCTAGTGCAG” was tested. Which binding signal did it give?
**A.** 5900 fluorescence intensity (a.u.)

**Q.** Which binding signal does the source give for “ACAATACTACTATTTTATCATGACGATGACTGGAACTCCACGGAGTCACCTAGTGCAG” here?
**A.** 4440 fluorescence intensity (a.u.)

**Q.** “TTTGATGGTGGTTTTGGCTGACGTGGCACCTACATGGCATCGGAGTCACCTAGTGCAG” was tested. Which binding signal did it give?
**A.** 42900 fluorescence intensity (a.u.)

**Q.** With “CCTGAAGTTCTAGATGTTGATTTTGTCATGATGATCTAATCGGAGTCACCTAGTGCAG” as the sequence, how does the binding signal read?
**A.** 4580 fluorescence intensity (a.u.)

**Q.** “GAGAGGGGTGCGCAGTGTGTTGTGGTGGTGCACATGACGGCGGAGTCACCTAGTGCAG” was tested. Which binding signal did it give?
**A.** 3510 fluorescence intensity (a.u.)

**Q.** For “ATTAGGCTCAAAAGATTCGTCTCGCGATTTTCAGACGAGCCGGAGTCACCTAGTGCAG”, which binding signal is on record?
**A.** 41800 fluorescence intensity (a.u.)

**Q.** Which binding signal does the source give for “TCACATGATGTCTTGGATGTTGTGTAGAAATTCTCTTTCCCGGAGTCACCTAGTGCAG” here?
**A.** 3560 fluorescence intensity (a.u.)

**Q.** “GAGGGGTTACGCGTTAGGCGCTGCCACGTGTATCGATCGGCGGAGTCACCTAGTGCAG” was tested. Which binding signal did it give?
**A.** 21900 fluorescence intensity (a.u.)

**Q.** “ACGCCTCATCTCCAGTCCACGGCTCAACGTCCACGCACACCGGAGTCACCTAGTGCAG” was tested. Which binding signal did it give?
**A.** 3490 fluorescence intensity (a.u.)

**Q.** For “CATCCGTCGCTTCGCTTTCGTTCGAACGCGTTGGACCCAGCGGAGTCACCTAGTGCAG”, which binding signal is on record?
**A.** 3160 fluorescence intensity (a.u.)

**Q.** Which binding signal does the source give for “AGCGAGACACTTTGAGATTTAGTATGAGTCATGTAAATTACGGAGTCACCTAGTGCAG” here?
**A.** 7830 fluorescence intensity (a.u.)

**Q.** Which binding signal does the source give for “ATAAAGTCCTTATCGGACACTAAACGCACTTTCCTAAAGACGGAGTCACCTAGTGCAG” here?
**A.** 39200 fluorescence intensity (a.u.)

**Q.** Which binding signal does the source give for “GAAATCTGAACAACCAAGTTACTACTGTACTTATGTTAGTCGGAGTCACCTAGTGCAG” here?
**A.** 20700 fluorescence intensity (a.u.)

**Q.** “CCACGCGGACACTGACACGTCATCATCGTGTTCGTTTCCTCGGAGTCACCTAGTGCAG” was tested. Which binding signal did it give?
**A.** 39300 fluorescence intensity (a.u.)

**Q.** How did the binding signal turn out when “GATGTTACGCGTGTAATGGTGTGTGCGTGTATATACTTTGCGGAGTCACCTAGTGCAG” was run?
**A.** 7330 fluorescence intensity (a.u.)

**Q.** With “AAGAGATCCTTGTGTTTCGGAAGAATTTTGGTTGGTGTATCGGAGTCACCTAGTGCAG” as the sequence, how does the binding signal read?
**A.** 23500 fluorescence intensity (a.u.)

**Q.** “TGTGCCCTCTCCGTTCGATCCAGGAAAATGATAGTGTGATCGGAGTCACCTAGTGCAG” was tested. Which binding signal did it give?
**A.** 50200 fluorescence intensity (a.u.)

**Q.** How did the binding signal turn out when “GCTAGGTTCAACGTCATGCCTCATGTTGTCTATTGCTGTTCGGAGTCACCTAGTGCAG” was run?
**A.** 4070 fluorescence intensity (a.u.)

**Q.** How did the binding signal turn out when “GCCGCCCGCGCGCGACCGCGTGACGTCGCAGCCGCACCGACGGAGTCACCTAGTGCAG” was run?
**A.** 6080 fluorescence intensity (a.u.)

**Q.** Which binding signal does the source give for “ACCAACCAACCAACCAACCAACCAAGCCTCCCAACTCCATCGGAGTCACCTAGTGCAG” here?
**A.** 3810 fluorescence intensity (a.u.)

**Q.** How did the binding signal turn out when “CCAAAATCAGATATCTTAGGATTCATATCGATGTCCAACACGGAGTCACCTAGTGCAG” was run?
**A.** 19200 fluorescence intensity (a.u.)

**Q.** For “CGAAGCGGTTCAGGAAGATGGAGCGGCACGTGGCTGCGACCGGAGTCACCTAGTGCAG”, which binding signal is on record?
**A.** 5240 fluorescence intensity (a.u.)

**Q.** How did the binding signal turn out when “ATATCGACTACACACTGTTCTTGGCTACATCGATTGATTGCGGAGTCACCTAGTGCAG” was run?
**A.** 4840 fluorescence intensity (a.u.)

**Q.** With “CAGTGTTACATCATCGACCGGTTATCATCTTTGTTTCGATCGGAGTCACCTAGTGCAG” as the sequence, how does the binding signal read?
**A.** 3580 fluorescence intensity (a.u.)

**Q.** With “GGAAAGGCGCCACGTAATAAATAGAAACAGACTCAGCACTCGGAGTCACCTAGTGCAG” as the sequence, how does the binding signal read?
**A.** 6760 fluorescence intensity (a.u.)

**Q.** How did the binding signal turn out when “CCGGAGCCAGTAGTAGCGTTGAGTCGTTGTCGCGAGATGGCGGAGTCACCTAGTGCAG” was run?
**A.** 3260 fluorescence intensity (a.u.)

**Q.** Which binding signal does the source give for “GCAATCCCACGTTATCCATCACCCCACCGGGGAAGCCCAACGGAGTCACCTAGTGCAG” here?
**A.** 3310 fluorescence intensity (a.u.)

**Q.** For “CCACGCTATCCCATGCGATTCGAGAAGGTTCCACACACACCGGAGTCACCTAGTGCAG”, which binding signal is on record?
**A.** 41300 fluorescence intensity (a.u.)

**Q.** “GGGCGGCGACGACGGTCACGGCGGACAAGGGCGGCGGCAACGGAGTCACCTAGTGCAG” was tested. Which binding signal did it give?
**A.** 3160 fluorescence intensity (a.u.)

**Q.** Which binding signal does the source give for “TTCATCCTCGGCCACTCCTACGTCAAGGCCAAGAGCGGCTCGGAGTCACCTAGTGCAG” here?
**A.** 3600 fluorescence intensity (a.u.)

**Q.** For “GATTGAATCATATCGTATCCTTTGAAATTCCTATGGAATGCGGAGTCACCTAGTGCAG”, which binding signal is on record?
**A.** 4120 fluorescence intensity (a.u.)

**Q.** Which binding signal does the source give for “AACCCTAGCCACTCTCGTTTCATTGGTCTGACTTATTGGGCGGAGTCACCTAGTGCAG” here?
**A.** 14700 fluorescence intensity (a.u.)

**Q.** “TCCATGGCGCCACACGTCACCACCTTCTCACACCCTCGTCCGGAGTCACCTAGTGCAG” was tested. Which binding signal did it give?
**A.** 18400 fluorescence intensity (a.u.)

**Q.** With “AGCTAGCTAGCTAACTAGTAAGGAGGTACACGTAGGTAGCCGGAGTCACCTAGTGCAG” as the sequence, how does the binding signal read?
**A.** 6960 fluorescence intensity (a.u.)

**Q.** “CACACCTGACACAACACTTACACATCATACCAGAAGAAAACGGAGTCACCTAGTGCAG” was tested. Which binding signal did it give?
**A.** 3210 fluorescence intensity (a.u.)

**Q.** With “TTCTTTCATCAATTACTAGGCCTAGATGGGTAATTTTGGTCGGAGTCACCTAGTGCAG” as the sequence, how does the binding signal read?
**A.** 3200 fluorescence intensity (a.u.)

**Q.** Which binding signal does the source give for “GACGCATGCACGCCGCCACGTCGCGCGCCATGGCCACCCCCGGAGTCACCTAGTGCAG” here?
**A.** 9700 fluorescence intensity (a.u.)

**Q.** How did the binding signal turn out when “CAATTATCCGCAACGTATGGCTAGCTCAACCCTACTGTAACGGAGTCACCTAGTGCAG” was run?
**A.** 3270 fluorescence intensity (a.u.)

**Q.** For “GGCGAGCGCGGCGGAGGAGCGGCGGCGGGCGAGCGCGGCGCGGAGTCACCTAGTGCAG”, which binding signal is on record?
**A.** 8450 fluorescence intensity (a.u.)

**Q.** With “CATAATATGGTAGTGTTGTTTCTCATGCAAGTATTGGCGTCGGAGTCACCTAGTGCAG” as the sequence, how does the binding signal read?
**A.** 3160 fluorescence intensity (a.u.)

**Q.** With “CGTCGAACCGGCGGCGGCCCGCGCCACCCACCCTACCCGCCGGAGTCACCTAGTGCAG” as the sequence, how does the binding signal read?
**A.** 49100 fluorescence intensity (a.u.)

**Q.** With “TATTTTGGAGCGGACGAAGTAATAATATAGTACACGTCGGCGGAGTCACCTAGTGCAG” as the sequence, how does the binding signal read?
**A.** 5310 fluorescence intensity (a.u.)

**Q.** For “ATTGAATATAATTGGATATAAACAGTTTAAAACTATACTCCGGAGTCACCTAGTGCAG”, which binding signal is on record?
**A.** 5510 fluorescence intensity (a.u.)

**Q.** With “TCCCTCCTCCCCGTCGTCACAAGCCACGTCATCGATCCGCCGGAGTCACCTAGTGCAG” as the sequence, how does the binding signal read?
**A.** 40000 fluorescence intensity (a.u.)

**Q.** For “AAATATAATAAATTTAATGTTAACATATTTTACACGTAAGCGGAGTCACCTAGTGCAG”, which binding signal is on record?
**A.** 9740 fluorescence intensity (a.u.)

**Q.** How did the binding signal turn out when “TTTGTGCGTGTTACGAGTGACTTGCGTTTATATCCTGCTTCGGAGTCACCTAGTGCAG” was run?
**A.** 6490 fluorescence intensity (a.u.)

**Q.** Which binding signal does the source give for “AGATTAGTTTTCCCATATATTTCTTGTCAGTCGTCGTCATCGGAGTCACCTAGTGCAG” here?
**A.** 3760 fluorescence intensity (a.u.)

**Q.** Which binding signal does the source give for “CTCTTCATTTGTTAATTTAATTTGATTAATTCAGTGCTTCCGGAGTCACCTAGTGCAG” here?
**A.** 64900 fluorescence intensity (a.u.)

**Q.** How did the binding signal turn out when “TCCTTCTTCTTCTCCTTCCTCACTGCAACACTCTTCGGGGCGGAGTCACCTAGTGCAG” was run?
**A.** 38900 fluorescence intensity (a.u.)

**Q.** With “TTTGGTTTCCGGCCAAACATTGCCACGCCTAACTTAAGGCCGGAGTCACCTAGTGCAG” as the sequence, how does the binding signal read?
**A.** 5170 fluorescence intensity (a.u.)

**Q.** How did the binding signal turn out when “TCCCAATTGACTAGAGGATGCTTCAGAGATGAAAACATGGCGGAGTCACCTAGTGCAG” was run?
**A.** 3190 fluorescence intensity (a.u.)

**Q.** “GGCAACCGCCCTTAAGGTGTGAGACAGCACGACAACGCCCCGGAGTCACCTAGTGCAG” was tested. Which binding signal did it give?
**A.** 3690 fluorescence intensity (a.u.)

**Q.** How did the binding signal turn out when “TGGTACAAGGATTTGTCCTGTCAACATGGCAATCCTCTGCCGGAGTCACCTAGTGCAG” was run?
**A.** 3360 fluorescence intensity (a.u.)

**Q.** “AGAAGAAGAGGAAGCTGTGGGTCAGGTGGGTTTCCGCCCACGGAGTCACCTAGTGCAG” was tested. Which binding signal did it give?
**A.** 41300 fluorescence intensity (a.u.)
